From PubChem BioAssay (NCATS)
Several values for one entry are separate records, joined by “and”; a condition that tells them apart may be missing. Equal values may be shown once. Results filed as inconclusive are left out. Activity calls are given as the source filed them. Unless noted, the call rests on the fitted dose curve; in most records, active means well fitted curve in the direction sought with a large enough effect; inconclusive means small, poorly fitted or top-dose-only effect, or another doubt; inactive means no such curve, though single readings can be large; an effect the other way counts as inactive or inconclusive.

Key:
[1] = Cell Viability - N2a (AID 540); details: N2a mouse neuroblastoma cell viability; activity change, negative = cytotoxicity: at 92.2 µM (top of the series);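 further: cells exposed to compound for 40 h at 37 °C; plate controls were DMSO alone for no effect and tamoxifen control for full effect; nearly all actives have a fitted effect of over 45% in size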
Summary of the method: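 Luminescent ATP signal (CellTiter-Glo, 20 min at room temperature) served as the viability read-out after N2a cells were treated with compounds for 40 hours at 37 °C. Concentration-response data were fitted to the Hill equation for AC50.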

[2] = Cell Viability - Renal Proximal Tubule (AID 545); details: renal proximal tubule cells viability, primary cells of rat origin; at 91.7 µM (top of the series);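 further: 0% = DMSO only and -100% = 100 µM tamoxifen; nearly all actives have a fitted effect of over 40% in size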
Summary of the method: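 Primary rat renal proximal tubule cells (1000/well) were treated with compounds for 40 hr at 37 °C in complete medium. Intracellular ATP was measured by CellTiter-Glo luminescence, and AC50 values came from Hill-equation fits of concentration-response data.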

[3] = MultiTox-Fluor Cytotoxicity Assay - LYMP1-003 - Dead Cells (AID 961);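 further: 0% = DMSO and 100% = tetraoctylammonium bromide; nearly all actives have a fitted effect of over 70% in size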
Summary of the method: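 LYMP1-003 human lymphoblastoid cells (2500/well) exposed to compound 16 h at 37 C in complete medium; dead-cell protease read with bis-AAF-R110 fluorescence (Ex/Em 485/520) after 60 min at room temperature. Normalized to DMSO and 15 uM tetraoctylammonium bromide; AC50 from Hill fit.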

[4] = Cell Viability - LYMP2-003 (AID 965);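 further: cells exposed to compounds for 24 h before reading; 0% = DMSO only and full effect = 92 µM tetraoctylammonium bromide; nearly all actives have a fitted effect of over 50% in size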
Summary of the method: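 Human lymphoblastoid cells (2500/well) were pre-incubated 5 hr at 37 C, then exposed to compounds over a concentration range for 24 hr at 37 C. Intracellular ATP was read by CellTiter-Glo luminescence; AC50 came from Hill-equation fits.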

[5] = Cell Viability - LYMP2-005 (AID 967);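 further: plate controls were DMSO only for no effect and 92 µM tetraoctylammonium bromide control for full effect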
Summary of the method: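 CellTiter-Glo luminescence (cellular ATP) read-out; LYMP2-005 lymphoblastoid cells, 2500/well, 5 h pre-incubation, then 24 h compound exposure at 37 C in complete medium. Tetraoctylammonium bromide positive control; AC50 by standard Hill fit.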

[6] = Cell Viability - LYMP2-009 (AID 968);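 further: 0% = DMSO alone and the full-kill end = tetraoctylammonium bromide at 92 µM; nearly all actives have a fitted effect of over 55% in size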
[7] = Cell Viability - LYMP2-015 (AID 971);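 further: 0% = DMSO only and full effect = 92 µM tetraoctylammonium bromide; nearly all actives have a fitted effect of over 55% in size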
Summary of the method: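 Luminescent ATP read-out (CellTiter-Glo) served as the viability measure after lymphoblastoid cells were exposed to compounds for 24 hours at 37 C. Concentration-response data were fitted with the Hill equation to give AC50.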

[8] = Cell Viability - LYMP2-019 (AID 973);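 further: 0% = DMSO alone and full effect = 92 µM tetraoctylammonium bromide; nearly all actives have a fitted effect of over 55% in size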
Summary of the method: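 Luminescent ATP read-out (CellTiter-Glo, 30 min room temperature) served as the viability measure after 24 hr treatment of lymphoblastoid cells at 37 C. Concentration-response data were fitted to the Hill equation for AC50.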

[9] = Cell Viability - LYMP2-021 (AID 974);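 further: compound exposure lasts 24 hours at 37 °C; on the % scale 0 is the no-effect control and ±100 the full control effect; nearly all actives have a fitted effect of over 55% in size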
Summary of the method: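 Plate 2500 lymphoblastoid cells per well and incubate 5 hr at 37 C. Add compounds over a concentration range and incubate 24 hr at 37 C. Add CellTiter-Glo, wait 30 min at room temperature, read luminescence.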

[10] = Cell Viability - LYMP2-023 (AID 975)
Summary of the method: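 2500 cells/well, 5 hr 37 C; cpd 24 hr 37 C; CellTiter-Glo, 30 min RT; luminescence. qHTS conc-response, Hill fit -> AC50. Pos ctrl tetraoctylammonium bromide.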

[11] = Cell Viability - LYMP2-025 (AID 976);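 further: plate controls were DMSO only for no effect and tetraoctylammonium bromide control for full effect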
Summary of the method: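 Seed 2500 LYMP2-025 cells/well; 5 hr at 37 C; add compound; 24 hr at 37 C; add CellTiter-Glo; 30 min RT; read luminescence. AC50 from Hill-modelled concentration-response.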

[12] = Cell Viability - LYMP2-002 (AID 977);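 further: plate controls were DMSO only for no effect and 92 µM tetraoctylammonium bromide for full effect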
Summary of the method: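 Cytotoxicity is scored as concentration-dependent loss of cellular ATP in a human lymphoblastoid line after 24 hr compound treatment at 37 C. AC50 is obtained by modelling concentration-response data with the Hill equation.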

[13] = Cell Viability - LYMP2-006 (AID 978); further: on the % scale 0 is the no-effect control and ±100 the full control effect; nearly all actives have a fitted effect of over 60% in size
Summary of the method: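 Human lymphoblastoid cells, 2500 per well, were preincubated 5 hr at 37 C, then exposed to compounds for 24 hr at 37 C in complete medium. Viability was read as intracellular ATP by CellTiter-Glo luminescence; AC50 from Hill-equation fits of qHTS concentration-response data.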

[14] = Cell Viability - LYMP2-008 (AID 980); further: on the % scale 0 is the no-effect control and ±100 the full control effect; nearly all actives have a fitted effect of over 60% in size
Summary of the method: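 qHTS, human lymphoblastoid line, 2500 cells/well; 5 hr preincubation, 24 hr compound, 37 C. CellTiter-Glo ATP luminescence. AC50 via Hill equation. Tetraoctylammonium bromide positive control.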

[15] = Cell Viability - LYMP2-014 (AID 983);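 further: plate controls were DMSO only for no effect and 92 µM tetraoctylammonium bromide for full effect; nearly all actives have a fitted effect of over 50% in size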
Summary of the method: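 Luminescent ATP signal (CellTiter-Glo, 30 min at room temperature) serves as the viability read-out after 24 hr compound exposure at 37 C. Cells were seeded at 2500 per well and settled 5 hr beforehand.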

[16] = Cell Viability - LYMP2-016 (AID 984)
Summary of the method: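 Human lymphoblastoid cells (LYMP2-016), 2500/well in complete medium, preincubated 5 hr at 37 C, then compound-treated 24 hr at 37 C. Intracellular ATP read by CellTiter-Glo luminescence after 30 min at room temperature; AC50 from Hill-equation concentration-response fits.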

[17] = Cell Viability - LYMP2-026 (AID 989); further: on the % scale 0 is the no-effect control and ±100 the full control effect; nearly all actives have a fitted effect of over 50% in size
Summary of the method: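 Luminescent ATP signal (CellTiter-Glo, 30 min room temperature) measures viable lymphoblastoid cells after 24 hr compound treatment at 37 C. Decreased ATP reflects acute toxicity; AC50 values come from Hill-equation modeling.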

[18] = Cell Viability - LYMP1-002 - Assay at 40 hr (AID 994);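 further: 0% = DMSO only and full inhibition = 92 µM tetraoctylammonium bromide; nearly all actives have a fitted effect of over 60% in size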
Summary of the method: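 Luminescent ATP signal served as the viability readout, with decreases taken as toxicity. Cells were treated with compounds across a concentration range for 40 hours at 37 C, and AC50 values came from standard Hill modeling.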

[19] = molecular target: Thyroid hormone receptor beta (Homo sapiens) (UniProt P10828); experiment: qHTS assay for small molecule agonists of thyroid hormone receptor beta signaling (AID 588545; calls by dose curve)
Sequence of Thyroid hormone receptor beta (Homo sapiens) (P10828 whole entry, looked up): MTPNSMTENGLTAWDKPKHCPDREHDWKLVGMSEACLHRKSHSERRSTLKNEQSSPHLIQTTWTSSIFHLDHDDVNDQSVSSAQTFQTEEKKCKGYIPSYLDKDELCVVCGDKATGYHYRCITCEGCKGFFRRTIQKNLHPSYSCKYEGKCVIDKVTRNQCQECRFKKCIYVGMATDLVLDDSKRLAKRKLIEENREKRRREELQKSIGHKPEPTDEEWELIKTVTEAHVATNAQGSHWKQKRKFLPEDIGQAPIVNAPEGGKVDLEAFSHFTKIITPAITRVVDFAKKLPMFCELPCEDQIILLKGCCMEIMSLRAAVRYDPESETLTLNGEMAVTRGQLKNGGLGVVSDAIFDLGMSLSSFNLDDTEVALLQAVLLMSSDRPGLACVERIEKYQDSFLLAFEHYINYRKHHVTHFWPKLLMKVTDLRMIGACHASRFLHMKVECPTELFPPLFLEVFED
Summary of the method: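 HEK 293 TR-UAS-bla; agonist mode; 18 hrs, 37 C; CCF4, ex 405/em 460 and 530 nm; norm. T3 10 nM = 100%, DMSO = 0%; Hill fit → EC50, efficacy.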

[20] = molecular target: Retinoic acid receptor RXR-alpha (Homo sapiens) (UniProt P19793); experiment: qHTS assay for small molecule antagonists of retinoid X receptor alpha signaling (AID 588546; active means well fitted inhibition curve with a large enough effect in the signal ratio, with a control signal flat, not every such curve was filed as active; the % refers to the signal ratio;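 further: cells stimulated with 9-cis-retinoic acid as agonist; on the % scale 0 is the no-effect control and ±100 the full control effect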); details: HEK293T RXRa-UAS-bla, beta-lactamase ratio, antagonist mode
Sequence of Retinoic acid receptor RXR-alpha (Homo sapiens) (P19793 whole entry, looked up): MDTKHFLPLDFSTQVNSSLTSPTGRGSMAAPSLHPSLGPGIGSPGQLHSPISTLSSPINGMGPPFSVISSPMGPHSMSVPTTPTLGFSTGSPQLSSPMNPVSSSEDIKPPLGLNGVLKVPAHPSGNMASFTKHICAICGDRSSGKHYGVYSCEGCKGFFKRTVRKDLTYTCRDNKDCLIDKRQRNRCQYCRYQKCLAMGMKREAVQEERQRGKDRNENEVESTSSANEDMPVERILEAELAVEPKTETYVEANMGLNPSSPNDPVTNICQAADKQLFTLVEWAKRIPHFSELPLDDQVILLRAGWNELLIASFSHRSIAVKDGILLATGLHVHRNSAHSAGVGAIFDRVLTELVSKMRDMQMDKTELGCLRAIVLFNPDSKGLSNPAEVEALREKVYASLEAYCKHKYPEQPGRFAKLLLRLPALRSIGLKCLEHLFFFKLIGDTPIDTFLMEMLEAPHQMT
Summary of the method: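 Beta-lactamase reporter inhibition, read as CCF4 fluorescence ratio (ex 405, em 460/530 nm) after 2 h at RT. HEK293T UAS-bla cells, 2500/well, were stimulated with 9-cis-RA at 500 or 100 nM final alongside test compound for 18 h at 37 C.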

Cc1cccc([N+](=O)[O-])c1C
inactive: activity change, negative = cytotoxicity [1] -2.02% | activity change, negative = cytotoxicity [2] 0.624% | Potency [3] | Potency [4] | Potency [5] | Potency [6] | Potency [7] | Potency [8] | Potency [9] | Potency [10] | Potency [11] | Potency [12] | Potency [13] | Potency [14] | Potency [15] | Potency [16] | Potency [17] | Potency [18] | outcome [19] | max response [20] -8.9% and -18.4%

CC(=O)OC/C=C(\C)CCC=C(C)C
inactive: activity change, negative = cytotoxicity [1] -0.528% | activity change, negative = cytotoxicity [2] 3.05% | Potency [3] | Potency [4] | Potency [5] | Potency [6] | Potency [7] | Potency [8] | Potency [9] | Potency [10] | Potency [11] | Potency [12] | Potency [13] | Potency [14] | Potency [15] | Potency [16] | Potency [17] | Potency [18] | outcome [19] | max response [20] 5.08% and 4.69%

O=[N+]([O-])c1cccc(Cl)c1Cl
inactive: activity change, negative = cytotoxicity [1] -3.99% | activity change, negative = cytotoxicity [2] -2.04% | Potency [3] | Potency [4] | Potency [5] | Potency [6] | Potency [7] | Potency [8] | Potency [9] | Potency [10] | Potency [11] | Potency [12] | Potency [13] | Potency [14] | Potency [15] | Potency [16] | Potency [17] | Potency [18] | max response [20] 13.3% and -13.6%

C=Cc1ccccc1Cl
inactive: activity change, negative = cytotoxicity [1] 1.46% | activity change, negative = cytotoxicity [2] -4.37% | Potency [3] | Potency [4] | Potency [5] | Potency [6] | Potency [7] | Potency [8] | Potency [9] | Potency [10] | Potency [11] | Potency [12] | Potency [13] | Potency [14] | Potency [15] | Potency [16] | Potency [17] | Potency [18] | outcome [19] | max response [20] -6.96%

Cc1ccc(N)c([N+](=O)[O-])c1
inactive: activity change, negative = cytotoxicity [1] 2.46% | activity change, negative = cytotoxicity [2] 4.17% | Potency [3] | Potency [4] | Potency [5] | Potency [6] | Potency [7] | Potency [8] | Potency [9] | Potency [10] | Potency [11] | Potency [12] | Potency [13] | Potency [14] | Potency [15] | Potency [16] | Potency [17] | Potency [18] | outcome [19] | max response [20] -0.0872% and -10.2%

c1ccc2c(c1)[nH]c1ccccc12
inactive: activity change, negative = cytotoxicity [1] -16.4% | activity change, negative = cytotoxicity [2] -10.3% | Potency [3] | Potency [4] | Potency [5] | Potency [6] | Potency [7] | Potency [8] | Potency [9] | Potency [10] | Potency [11] | Potency [12] | Potency [13] | Potency [14] | Potency [15] | Potency [16] | Potency [17] | Potency [18] | outcome [19] | max response [20] 0.549% and -19.1%

S=C1NC=NC2N=CNC12 (configuration not stated)
inactive: Potency [3] | Potency [5] | Potency [7] | Potency [12] | Potency [13] | Potency [16] | outcome [19] | max response [20] -10.4%

CCC(O)OC(O)CC (configuration not stated)
inactive: activity change, negative = cytotoxicity [1] 5.7% and 11.3% | activity change, negative = cytotoxicity [2] -7.55% and -1.85% | Potency [3] | Potency [4] | Potency [5] | Potency [6] | Potency [7] | Potency [8] | Potency [9] | Potency [10] | Potency [11] | Potency [12] | Potency [13] | Potency [14] | Potency [15] | Potency [16] | Potency [17] | Potency [18] | outcome [19] | max response [20] -3.68% and -1.43%

CCCCCCCCCCCCCCC1CO1 (configuration not stated)
inactive: activity change, negative = cytotoxicity [1] 8.54% | activity change, negative = cytotoxicity [2] -7.28% | Potency [3] | Potency [4] | Potency [5] | Potency [6] | Potency [7] | Potency [8] | Potency [9] | Potency [10] | Potency [11] | Potency [12] | Potency [13] | Potency [14] | Potency [15] | Potency [16] | Potency [17] | Potency [18] | outcome [19] | max response [20] 5.21% and -18.5%

Clc1cc(Cl)c(Cl)cc1Cl
inactive: activity change, negative = cytotoxicity [1] 2.22% | activity change, negative = cytotoxicity [2] -8.1% | Potency [3] | Potency [4] | Potency [5] | Potency [6] | Potency [7] | Potency [8] | Potency [9] | Potency [10] | Potency [11] | Potency [12] | Potency [13] | Potency [14] | Potency [15] | Potency [16] | Potency [17] | Potency [18] | outcome [19] | max response [20] 6.25% and -33.5%
